In PubChem BioAssay (Tox21):
Inconclusive results are not listed. Active and inactive are the calls of the source. The call rests on the fitted dose curve; in most records, active means well fitted activation curve with a large enough effect in the signal ratio in the repeat runs (not every such curve was filed as active); inconclusive means weak or mixed curves, or effect the other way; inactive means no such curve, though single readings can be large or run the other way; the % refers to the signal ratio.

These molecules were tested against Glucocorticoid receptor (Homo sapiens) (UniProt P04150) (assay: qHTS assay to identify small molecule agonists of the glucocorticoid receptor (GR) signaling pathway (AID 720691)). Conditions: GR-bla HeLa, beta-lactamase reporter ratio, 18 h; series mostly up to 62.4 µM.
Glucocorticoid receptor (Homo sapiens), sequence (P04150 whole entry, looked up): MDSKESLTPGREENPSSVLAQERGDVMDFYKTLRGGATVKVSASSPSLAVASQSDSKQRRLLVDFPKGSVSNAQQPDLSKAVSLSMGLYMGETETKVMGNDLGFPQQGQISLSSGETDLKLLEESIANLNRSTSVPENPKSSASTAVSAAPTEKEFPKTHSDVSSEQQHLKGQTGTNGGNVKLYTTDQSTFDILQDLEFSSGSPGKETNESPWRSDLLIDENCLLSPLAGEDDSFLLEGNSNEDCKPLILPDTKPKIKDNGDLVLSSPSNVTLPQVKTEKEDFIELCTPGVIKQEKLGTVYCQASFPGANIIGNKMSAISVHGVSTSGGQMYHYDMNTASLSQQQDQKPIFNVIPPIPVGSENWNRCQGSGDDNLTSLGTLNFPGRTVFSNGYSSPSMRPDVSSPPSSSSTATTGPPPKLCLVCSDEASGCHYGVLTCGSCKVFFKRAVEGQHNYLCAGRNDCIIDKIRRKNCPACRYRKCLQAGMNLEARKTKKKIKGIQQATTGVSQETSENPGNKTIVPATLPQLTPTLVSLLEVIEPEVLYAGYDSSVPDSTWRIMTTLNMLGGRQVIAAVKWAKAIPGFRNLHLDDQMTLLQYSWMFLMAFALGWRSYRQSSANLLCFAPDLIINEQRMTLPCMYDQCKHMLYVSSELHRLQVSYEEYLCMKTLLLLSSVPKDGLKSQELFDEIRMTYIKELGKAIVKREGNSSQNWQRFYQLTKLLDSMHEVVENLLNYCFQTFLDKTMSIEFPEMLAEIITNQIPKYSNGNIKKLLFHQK
Excerpt: U.S. Tox21 Program National Center for Advancing Translational Sciences [NCATS] NIH Chemical Genomics Center [NCGC] U.S. Environmental Protection Agency [EPA] National Institutes of Environmental Health Sciences [NIEHS] National Toxicology Program [NTP] U.S. Food and Drug Administration [FDA] Tox21 Assay Overview: The Glucocorticoid receptor (GR) is one of the members of the nuclear receptor family of ligand-dependent transcription factors. GR plays a critical role in carbohydrate, protein and lipid metabolisms and programmed cell death. CellSensor GR-bla HeLa cell line (Invitrogen) contains a beta-lactamase reporter gene under the control of the glucocorticoid response element stably integrated into HeLa cells, a cervical cancer cell line that expresses glucocorticoid receptor. The activation of the reporter gene under culture conditions can be detected by fluorescence intensity. This cell line has been used to screen the Tox21 10K compound library and to identify the compounds that activate the GR signaling.
Tox21 Assay Protocol Summary: The GR-bla HeLa cells were dispensed at 1500 cells/6 ul/well in 1536-well black wall/clear bottom plates using a Multidrop Combi (ThermoFisher Scientific, Waltham, MA) dispenser. After the assay plates were incubated at a 37 C/5% CO2 incubator for 4 hours, 23 nL of compounds dissolved in DMSO, positive controls or DMSO only was transferred to the assay plate by a pintool station (Kalypsys, San Diego, CA). The plates were incubated at 37 C for 18 hours. After 1 uL of LiveBLAzerTM B/G FRET substrate was added using a Flying Reagent Dispenser (Aurora Discovery, San Diego, CA), the plates were incubated at room temperature for 2 hours, and fluorescence intensity was measured by an Envision plate reader (PerkinElmer, Shelton, CT).
In the case of `O=NN1CCCCC1`, the outcome is reported as “inactive”. In the case of `Cc1cc(C)nc(Nc2ccccc2)n1`, the outcome is reported as “inactive”. With `OC(c1ccc(F)cc1)(c1cncnc1)c1ccccc1Cl` (stereo not given) the outcome was “inactive”. `CNCC(=O)c1ccc(O)c(O)c1` was tested, and the outcome was “inactive”. For `CCS(=O)(=O)CCSP(=O)(OC)OC`, the outcome was “inactive”. With `CN(N=O)C(N)=O` the outcome was “inactive”. `CCNc1nc(NC(C)C)nc(OC)n1` was tested, and the outcome was “inactive”. `CC(CC(C#N)(c1ccccc1)c1ccccc1)N(C)C` (stereo not given) was tested, and the outcome was “inactive”. In the case of `CCOC(=O)/C=C(C)/C=C/C[C@@H](C)CCCC(C)C`, the outcome is reported as “inactive”. In the case of `CCOP(=S)(Oc1cnc(C(C)(C)C)nc1)OC(C)C` (stereo not given), the outcome is reported as “inactive”. `CCOC(=O)N(C)C(=O)CSP(=S)(OCC)OCC` was tested, and the outcome was “inactive”. In the case of `O=CNC(N1CCN(C(NC=O)C(Cl)(Cl)Cl)CC1)C(Cl)(Cl)Cl` (stereo not given), the outcome is reported as “inactive”. `CC(C)NCC(O)c1ccc(N)c(C#N)c1` (stereo not given) was tested, and the outcome was “inactive”. In the case of `C=CCC1=C(C)[C@@H](OC(=O)[C@@H]2[C@@H](C=C(C)C)C2(C)C)CC1=O`, the outcome is reported as “inactive”. For `CCC(Cl)[N+](=O)[O-]` (stereo not given), the outcome was “inactive”. In the case of `OC(c1ccccc1)(c1ccccc1)C1CCNCC1`, the outcome is reported as “inactive”. For `O=C1CN=C(c2ccccc2)c2cc([N+](=O)[O-])ccc2N1`, the outcome was “inactive”. With `COC(=O)C(C)Oc1ccc(Oc2ccc(Cl)cc2Cl)cc1` (stereo not given) the outcome was “inactive”. In the case of `Cc1coc2c1CCC(C)C2` (stereo not given), the outcome is reported as “inactive”. For `CCN(CC)C(=O)[C@@H]1C=C2c3cccc4[nH]cc(c34)C[C@H]2N(C)C1`, the outcome was “inactive”. For `CC(C)CP(=S)(S)CC(C)C`, the outcome was “inactive”. With `COc1ccc2c(c1OC)CN1CCc3cc4c(cc3C1C2)OCO4` (stereo not given) the outcome was “inactive”. With `O=c1oc2ccccc2c(O)c1C1CCCc2ccccc21` (stereo not given) the outcome was “inactive”. With `N#Cc1c(Cl)cccc1Cl` the outcome was “inactive”. For `CCCCc1c(C)nc(NCC)[nH]c1=O`, the outcome was “inactive”. `CCCCN(CCCCO)N=O` was tested, and the outcome was “inactive”. `OCCBr` was tested, and the outcome was “inactive”. With `CC(C)COP(=O)(OCC(C)C)OCC(C)C` the outcome was “inactive”. `ClC(Cl)Br` was tested, and the outcome was “inactive”. In the case of `O=C(NCO)NCO`, the outcome is reported as “inactive”. For `C=C(C)CN(CC)c1c([N+](=O)[O-])cc(C(F)(F)F)cc1[N+](=O)[O-]`, the outcome was “inactive”. `O=C(Cc1ccccc1)OCc1ccccc1` was tested, and the outcome was “inactive”. With `ClC(Cl)(Cl)C(Cl)(Cl)Cl` the outcome was “inactive”. `CCc1cc2c(s1)-n1c(C)nnc1CN=C2c1ccccc1Cl` was tested, and the outcome was “inactive”. `C[C@]12CC[C@H]3[C@@H](CC=C4C[C@@H](O)CC[C@@]43C)[C@@H]1CC[C@@H]2O` was tested, and the outcome was “inactive”. In the case of `CCOC(=O)NC(=S)Nc1ccccc1NC(=S)NC(=O)OCC`, the outcome is reported as “inactive”. For `O=C(CCN1CC1)OCC(CO)(COC(=O)CCN1CC1)COC(=O)CCN1CC1`, the outcome was “inactive”. `CNC(=O)Oc1ccccc1C1OCCO1` was tested, and the outcome was “inactive”. `COc1cc(OC)nc(NC(=O)NS(=O)(=O)c2ncccc2C(=O)N(C)C)n1` was tested, and the outcome was “inactive”. In the case of `Cc1cccc(C#N)c1`, the outcome is reported as “inactive”.
